PubChem BioAssay (NCI)
Compounds without any hit were thinned out: in the full panel of roughly 83,000, 20% have a hit.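 Step 1: grow cells in 96-well plates. Step 2: add test compound at a single concentration. Step 3: incubate 48 h. Step 4: record percent growth.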 Unmarked numbers belong to inactive results. Calls of active or inactive are those of the source. How the source made its calls: active means growth percent below 10; inactive means the rest.

System: OVCAR-8 ovarian
Experiment: NCI-60 one-dose screen, 48 h (100 = growth as untreated, 0 = no growth, -100 = all killed)
Conditions: 10 µM unless noted

Point of comparison: `CCOC(=O)CC/C(C)=N\Nc1ccc([N+](=O)[O-])cc1`, growth 56.9%. Against it:
- CC(C)CCN(CCCNc1c2c(nc3ccccc13)CCCC2)CCC(C)C — higher, 91.1%
- Nc1c(C(=O)Nc2cccc([N+](=O)[O-])c2)sc2nc3c(cc12)C(O)CCC3 (configuration not stated) — higher, 82.3%
- CCN(CC)CCSc1c2ccc(Cl)cc2nc2ccc(OC)cc12 — higher, 88.5%
- CNC(=O)Cc1nc(-c2cccc(NS(=O)(=O)c3c(F)cccc3F)c2F)c(-c2ccnc(Nc3ccccc3)n2)s1 — higher, 57.8%
- CC(=O)Nc1ccc(S(=O)(=O)N2C(=O)CCC2C(=O)Nc2ccccc2)cc1 (configuration not stated) — lower, 40.4%
- Nc1cccc2c1CN(C1CCC(=O)NC1=O)C2=O (configuration not stated) — higher, 81.1%
- C=CC(=O)N[C@H](/C=C/C(=O)OCC)Cc1ccc(-c2cc(Cl)cc(Cl)c2)cc1 — higher, 76.6%
- CCOC(=O)CC(C#N)(CC(=O)OCC)C(=O)OCC — higher, 88.8%
- CCN(CC)CCCNc1nc(C)cc(Nc2ccc3nc(C)cc(N)c3c2)n1 — higher, 106%
- O=c1cc(C2NCCc3c2[nH]c2ccccc32)c2c(ccc3ccccc32)o1 (configuration not stated) — higher, 60.1%
- Nc1nc(N)c2nc(CNc3ccc(C(=O)CC(CCC(=O)O)C(=O)O)cc3)cnc2n1 (configuration not stated) — lower, 14.8%
- O=C1Nc2cc(Cl)ccc2/C1=C/c1ccc(N2CCOCC2)s1 — higher, 98.2%
- O=S(=O)(NCCCNc1nccc(-c2c(-c3ccccc3)nc3sccn23)n1)c1ccc(F)cc1 — lower, 26.2%
- COc1cc(CCn2nnc3c(NCCCCO)ncnc32)cc(OC)c1 — higher, 101%
- CCN1C(=O)N(CC)C2Nn3c(s/c(=C\c4cccc(F)c4)c3=O)=NC21 (configuration not stated) — higher, 77.4%
- O=C1c2ccccc2C(=O)c2c1oc1oc3c(c(=O)c21)c(=O)n(-c1ccccc1)c1ccccc31 — lower, 48.2%
- Cc1c(C2=NNC(c3ccc4c(c3)OCO4)C2)[n+]([O-])c2ccccc2[n+]1[O-] (configuration not stated) — higher, 109%
- c1ccc(CCn2nnc3c(Nc4ccc(N5CCOCC5)cc4)ncnc32)cc1 — higher, 86.2%
- COc1ccc(C2SCC(=O)N2NC(=O)c2ccc(NC(=O)c3ccccn3)cc2)cc1OC (configuration not stated) — higher, 98%

For `O=C(CC(O)c1ccncc1)c1ccccc1` (configuration not stated), the growth was -36.8% (active).
In the case of `O=Nc1c(-c2c(O)[nH]c3ccc([N+](=O)[O-])cc23)[nH]c2ccc(O)cc12`, the growth was 7.71% (active).
In the case of `CC/C=C\C[C@H](O)C/C=C1/C(=O)C(Cl)=C[C@@H]1C/C=C\CCCC(=O)OC`, the growth was 1.69% (active).
For `CC(C)N(Cc1ccc(CN(C(=O)CCl)C(C)C)cc1)C(=O)CCl`, the growth was -12.9% (active).

System: OVCAR-5 ovarian
Experiment: as above
Conditions: 10 µM unless noted

Point of comparison: `O=C(CC(O)c1ccncc1)c1ccccc1` (configuration not stated), growth 104%. Against it:
- Cc1ccc(C2=NN(c3ccc(S(N)(=O)=O)cc3)C(c3cn(-c4ccccc4)nc3-c3ccccc3)C2)cc1 (configuration not stated) — higher, 115%
- CCN1C(=O)N(CC)C2C1NN=c1s/c(=C\c3cccc(F)c3)c(=O)n12 (configuration not stated) — lower, 55.6%
- O=c1[nH]c(-c2cn(-c3ccc(Cl)cc3)nn2)nc2ccccc12 — lower, 102%
- C=CCN=C1NC(=O)/C(=C/c2cc(C(C)(C)C)c(O)c(C(C)(C)C)c2)S1 — lower, 92.1%
- O=c1[nH]c(CN2CCN(c3ccccc3F)CC2)nc2sc3c(c12)CCC3 — lower, 96.8%
- COc1ncc(-c2ccc3ncnc(Nc4cccc(Cl)c4)c3c2)cc1NS(=O)(=O)C1CC1 — lower, 28%
- Nc1nc(Cl)c2c(ncn2Cc2ccc(CCl)cc2)n1 — higher, 109%
- O=S(=O)(NCCCNc1cc(-c2cn(-c3ccccc3)nc2-c2cccc(O)c2)ccn1)c1cccc2ccccc12 — lower, 59.7%
- CC1CCN(C(=O)CSc2nc3sc4c(c3c(=O)[nH]2)CCCC4)CC1 — lower, 102%
- Cc1cc(Nc2nc(C(=O)Nc3ccccc3)nc3ccccc23)n[nH]1 — lower, 82.2%
- O=[N+]([O-])c1cc(S(=O)(=O)OCC2CO2)ccc1Cl (configuration not stated) — higher, 111%
- N#CC1=C(N)n2nc(-c3ccncc3)nc2NC1c1cccc2ccccc12 (configuration not stated) — lower, 100%
- O=C1NC(Cc2c[nH]c3ccccc23)C(=O)N1Cc1ccc(Cl)cc1 (configuration not stated) — higher, 108%
- CSc1ccccc1C#C/C=C\C#Cc1ccccc1N1CCCC1=O — lower, 72.2%
- CC(C)CCN(CCCNc1c2c(nc3ccccc13)CCCC2)CCC(C)C — lower, 83.6%
- Nc1c(C(=O)Nc2cccc([N+](=O)[O-])c2)sc2nc3c(cc12)C(O)CCC3 (configuration not stated) — lower, 78.7%
- CCN(CC)CCSc1c2ccc(Cl)cc2nc2ccc(OC)cc12 — lower, 103%
- CNC(=O)Cc1nc(-c2cccc(NS(=O)(=O)c3c(F)cccc3F)c2F)c(-c2ccnc(Nc3ccccc3)n2)s1 — lower, 32.9%
- CC(=O)Nc1ccc(S(=O)(=O)N2C(=O)CCC2C(=O)Nc2ccccc2)cc1 (configuration not stated) — lower, 58.4%
- Nc1cccc2c1CN(C1CCC(=O)NC1=O)C2=O (configuration not stated) — lower, 95.6%
- C=CC(=O)N[C@H](/C=C/C(=O)OCC)Cc1ccc(-c2cc(Cl)cc(Cl)c2)cc1 — lower, 95.5%
- CCOC(=O)CC(C#N)(CC(=O)OCC)C(=O)OCC — lower, 99.9%
- CCN(CC)CCCNc1nc(C)cc(Nc2ccc3nc(C)cc(N)c3c2)n1 — lower, 102%
- O=c1cc(C2NCCc3c2[nH]c2ccccc32)c2c(ccc3ccccc32)o1 (configuration not stated) — lower, 78.3%
- Nc1nc(N)c2nc(CNc3ccc(C(=O)CC(CCC(=O)O)C(=O)O)cc3)cnc2n1 (configuration not stated) — lower, 53.1%
- O=C1Nc2cc(Cl)ccc2/C1=C/c1ccc(N2CCOCC2)s1 — lower, 94.4%
- O=S(=O)(NCCCNc1nccc(-c2c(-c3ccccc3)nc3sccn23)n1)c1ccc(F)cc1 — higher, 111%
- O=Nc1c(-c2c(O)[nH]c3ccc([N+](=O)[O-])cc23)[nH]c2ccc(O)cc12 — higher, 110%
- CCOC(=O)CC/C(C)=N\Nc1ccc([N+](=O)[O-])cc1 — lower, 84.3%
- COc1cc(CCn2nnc3c(NCCCCO)ncnc32)cc(OC)c1 — higher, 121%
- CCN1C(=O)N(CC)C2Nn3c(s/c(=C\c4cccc(F)c4)c3=O)=NC21 (configuration not stated) — lower, 86.8%
- O=C1c2ccccc2C(=O)c2c1oc1oc3c(c(=O)c21)c(=O)n(-c1ccccc1)c1ccccc31 — lower, 88.7%
- Cc1c(C2=NNC(c3ccc4c(c3)OCO4)C2)[n+]([O-])c2ccccc2[n+]1[O-] (configuration not stated) — lower, 91.9%
- c1ccc(CCn2nnc3c(Nc4ccc(N5CCOCC5)cc4)ncnc32)cc1 — lower, 88.1%
- COc1ccc(C2SCC(=O)N2NC(=O)c2ccc(NC(=O)c3ccccn3)cc2)cc1OC (configuration not stated) — lower, 100%

In the case of `CC/C=C\C[C@H](O)C/C=C1/C(=O)C(Cl)=C[C@@H]1C/C=C\CCCC(=O)OC`, the growth was -30% (active).
For `CC(C)N(Cc1ccc(CN(C(=O)CCl)C(C)C)cc1)C(=O)CCl`, the growth was 4.12% (active).
